Assay results: a collection of fitness landscapes (doi:10.1016/j.celrep.2020.107928)
In all, about 81,000 sequences were measured (“one-hybrid fitness for binding parS DNA”: median about -0.17, highest 2% from about 0.51 on). The list comes from a sample in which the highest values are over-represented; it also holds similar and randomly drawn sequences.

B1: Caulobacter ParB omega fusion; a variant is named by its letters at X, in order, B8GW30 (parent)
chain: MESVVVGEPGMSEGRRGLGRGLSALLGEVDAAPAQAPGEQLGGSREAPIEILQRNPDQPRRTFREEDLEDLSNSIREKGVLQPILVRPSPDTAGEYQIVAGERAWRAAQRAGLKTVPIMVRELDDLAVLEIGIIENVQRADLNVLEEALSYKVLMEKFERTQENIAQTIGKSXSHVANXMRLLXLPDEVQSYLVSGELTAXHARAIAAAADPVALAKQIIEGGLSVRETEALARKAPNLSAGKSKGGRPPRVKDTDTQALESDLSSVLGLDVSIDHRGSTGTLTITYATLEQLDDLCNRLTRGI

Variants of: B1
Assay: one-hybrid fitness for binding parS DNA (scaled: cognate 1, non-cognate 0); higher = stronger binding
Conditions: with parS DNA site
In short: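 Selection: bacterial one-hybrid in E. coli USO, HIS3 reporter with the site 19 bp from the promoter, 48 hours at 37°C on M9-minus-histidine plus 0.1 mM IPTG and 5 mM 3-AT. Libraries were Caulobacter ParB with four randomised specificity codons, sequenced on Illumina before and after selection. Fitness is the rescaled log change in variant-to-wild-type read ratio, anchored to the cognate and non-cognate sites.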

Variant	one-hybrid fitness for binding parS DNA
RVPK	≤ 0.2
RVPM	≤ 0.2
RVIT	0.703
RVIQ	≤ 0.2
RVPT	0.529
RVIF	≤ 0.2
CFTG	≤ 0.2
TTVP	≤ 0.2
PCIV	≤ 0.2
RNNA	0.529
RNKA	0.541
RNDA	0.354
RNSA	0.495
RNRA	0.534
RNVA	0.312
RNWA	0.294
RNQA	0.489
RNYA	0.467
CRFC	≤ 0.2
AKST	≤ 0.2
DDYL	≤ 0.2
DYFD	≤ 0.2
RYQR	≤ 0.2
QVQY	≤ 0.2

Variant	one-hybrid fitness for binding parS DNA
RMTI	≤ 0.2
KKRY	≤ 0.2
IVRC	≤ 0.2
DLVM	≤ 0.2
RNDM	≤ 0.2
RNNH	≤ 0.2
RNDK	≤ 0.2
RNNN	0.385
RNDG	0.679
RNNG	0.948
LLYC	≤ 0.2
DVVM	≤ 0.2
PAYG	≤ 0.2
PDSP	≤ 0.2
THIF	≤ 0.2
ESHS	≤ 0.2
VADN	≤ 0.2
RMHD	≤ 0.2
RFHP	≤ 0.2
RMHN	0.482
RMHS	0.979
RFHH	≤ 0.2
RKHS	0.832
RKHN	0.375

Variant	one-hybrid fitness for binding parS DNA
RCHS	0.953
RPHS	≤ 0.2
RFHS	0.996
RKHD	≤ 0.2
RCHD	≤ 0.2
SNSI	≤ 0.2
KYKR	≤ 0.2
WCAL	≤ 0.2
YGRT	≤ 0.2
RSHH	≤ 0.2
RAHS	0.985
RSHP	≤ 0.2
RAHN	0.481
RSHS	1
RAHD	≤ 0.2
WEGR	≤ 0.2
ADSS	≤ 0.2
ALSE	≤ 0.2
KLGY	≤ 0.2
RVFD	≤ 0.2
RVFN	0.399
RVAN	0.452
RVAH	0.225
RVFS	1.03

Variant	one-hybrid fitness for binding parS DNA
RVAS	1.01
PPTK	≤ 0.2
IPLI	≤ 0.2
QGDC	≤ 0.2
PYSF	≤ 0.2
RMDW	≤ 0.2
RMYW	0.216
RMKW	0.694
RCKW	0.367
RMVW	0.23
RMRW	0.586
MALS	≤ 0.2
IADM	≤ 0.2
HDPK	≤ 0.2
FDHR	≤ 0.2
TTAR	≤ 0.2
QWPT	≤ 0.2
QFYR	≤ 0.2
VGKG	≤ 0.2
DTYA	≤ 0.2
DTRA	≤ 0.2
RTRA	0.794
ATYA	≤ 0.2
RTYA	0.606

Variant	one-hybrid fitness for binding parS DNA
NTRA	≤ 0.2
NWKG	≤ 0.2
RVDE	≤ 0.2
TNYG	≤ 0.2
PHTE	≤ 0.2
MVER	≤ 0.2
GAIS	≤ 0.2
VHEV	≤ 0.2
RERG	0.388
RSRG	0.965
RPYG	≤ 0.2
RSRR	≤ 0.2
RCRG	0.927
RDRG	≤ 0.2
RPRG	≤ 0.2
RDYG	≤ 0.2
RCYG	1.04
EMQT	≤ 0.2
RTTM	0.316
HGTT	≤ 0.2
LGRI	≤ 0.2
DCMT	≤ 0.2
VQTR	≤ 0.2
RYWT	0.787

Variant	one-hybrid fitness for binding parS DNA
RYWP	≤ 0.2
RYCQ	≤ 0.2
RYYF	0.22
RYWD	≤ 0.2
RYGK	≤ 0.2
RYCT	0.852
RYGT	0.853
RYCK	≤ 0.2
RYYT	0.876
RYGY	0.42
RYYK	≤ 0.2
TIPF	≤ 0.2
GWDS	≤ 0.2
DNAI	≤ 0.2
LTPR	≤ 0.2
DAHI	≤ 0.2
KFDS	≤ 0.2
TQIL	≤ 0.2
VNDP	0.246
RYLT	0.911
RYLN	0.396
RYRT	0.737
RYSQ	≤ 0.2
RYLP	≤ 0.2

Variant	one-hybrid fitness for binding parS DNA
RYST	0.862
RYNT	0.819
RYSM	0.302
RYNE	≤ 0.2
RYRF	≤ 0.2
RYRQ	≤ 0.2
RYNQ	≤ 0.2
DRTC	≤ 0.2
SSMT	≤ 0.2
KHMR	≤ 0.2
VHNS	≤ 0.2
QCGM	≤ 0.2
MVQC	≤ 0.2
PQQE	≤ 0.2
MRLA	≤ 0.2
PVER	≤ 0.2
RYQY	0.422
RYDF	≤ 0.2
RYHH	0.213
RYQT	0.853
RYDR	≤ 0.2
RYQQ	≤ 0.2
RYHT	0.889
RYHP	≤ 0.2

Variant	one-hybrid fitness for binding parS DNA
RYDT	0.79
VVQF	≤ 0.2
QNYM	≤ 0.2
DLKH	≤ 0.2
LLYM	≤ 0.2
LLNS	≤ 0.2
QAGT	≤ 0.2
RTIT	0.813
RTPY	0.221
RTPT	0.558
RTIN	0.355
RTID	0.203
RTPD	≤ 0.2
PDAC	≤ 0.2
RTWY	0.521
RSWY	0.422
RCWY	0.513
RPWY	≤ 0.2
RAWY	0.512
IEES	≤ 0.2
IWRM	≤ 0.2
RRIW	≤ 0.2
VLVG	≤ 0.2
RWGK	≤ 0.2

Variant	one-hybrid fitness for binding parS DNA
RWPC	0.337
RWLM	≤ 0.2
RWGN	≤ 0.2
RWGC	0.61
RWLC	0.658
RWIN	≤ 0.2
RWHC	0.733
RWHY	0.275
RWHQ	≤ 0.2
RWLK	≤ 0.2
RWIC	0.521
CKVC	≤ 0.2
IMHG	≤ 0.2
QMQR	≤ 0.2
ATLN	≤ 0.2
RPRL	≤ 0.2
ASCK	≤ 0.2
TRPS	≤ 0.2
GPIF	≤ 0.2
WAKY	≤ 0.2
RWQC	0.73
RWSK	≤ 0.2
RWSY	0.338
RWCK	≤ 0.2

Variant	one-hybrid fitness for binding parS DNA
RWQQ	≤ 0.2
RWSC	0.788
RWCD	≤ 0.2
RWQR	≤ 0.2
RWCC	0.636
RWRC	0.895
RWRH	0.223
RWRD	≤ 0.2
ADHG	≤ 0.2
DYYC	≤ 0.2
LWRS	≤ 0.2
VTPY	≤ 0.2
PYRW	≤ 0.2
MYTG	≤ 0.2
NWWC	≤ 0.2
RWYD	≤ 0.2
RWWM	≤ 0.2
RWYC	0.662
RWWC	0.521
RWYP	≤ 0.2
GTFW	≤ 0.2
SPEV	≤ 0.2
GWNS	≤ 0.2
RHNC	0.871

Variant	one-hybrid fitness for binding parS DNA
RHNP	≤ 0.2
RHSC	0.924
RHDY	0.397
RHDC	0.878
RHDM	0.254
RHNN	0.386
RHRQ	≤ 0.2
RHRC	0.879
RHSH	≤ 0.2
RHRR	≤ 0.2
RHSD	≤ 0.2
GRGR	≤ 0.2
PQPN	≤ 0.2
DESG	≤ 0.2
ATAA	≤ 0.2
TIDL	≤ 0.2
FQIS	≤ 0.2
YIVC	≤ 0.2
CDYG	≤ 0.2
TKDN	≤ 0.2
ASNP	≤ 0.2
RHHM	0.266
RHCY	0.371
RHCF	≤ 0.2

Variant	one-hybrid fitness for binding parS DNA
RHCC	0.869
RHHC	0.934
RHLC	0.928
RHLK	≤ 0.2
RHHY	0.4
RHYF	0.211
RHYC	0.92
RHYR	≤ 0.2
RHLY	0.428
WTHL	≤ 0.2
QEVD	≤ 0.2
DTTH	≤ 0.2
VQAA	≤ 0.2
DVLS	≤ 0.2
THPF	≤ 0.2
RYFM	0.264
RYFY	0.43
RYAG	0.982
RYAQ	≤ 0.2
RYAY	0.425
RYFG	0.932
VACC	≤ 0.2
TPLH	≤ 0.2
GCSG	≤ 0.2

Variant	one-hybrid fitness for binding parS DNA
IIPI	≤ 0.2
PYAK	≤ 0.2
IRPT	≤ 0.2
RQEP	≤ 0.2
RQEC	0.829
RQES	0.962
RQEK	≤ 0.2
RQER	≤ 0.2
RQED	≤ 0.2
RQEN	0.379
RQEQ	0.223
RQEM	0.255
RQET	0.719
RQEG	0.89
RQEH	0.281
KSGF	≤ 0.2
HSSQ	≤ 0.2
MISR	≤ 0.2
